PHOSPHO1 inh: inhibitors of human PHOSPHO1 phosphatase | Q8TCT1 | recombinant PHOSPHO1, absorbance phosphatase assay | inhibition, % at 13.3 µM | 290,000 compounds, 1.1% hits; in the data active = inhibition above about 60%
Target sequence (Q8TCT1 whole entry, looked up): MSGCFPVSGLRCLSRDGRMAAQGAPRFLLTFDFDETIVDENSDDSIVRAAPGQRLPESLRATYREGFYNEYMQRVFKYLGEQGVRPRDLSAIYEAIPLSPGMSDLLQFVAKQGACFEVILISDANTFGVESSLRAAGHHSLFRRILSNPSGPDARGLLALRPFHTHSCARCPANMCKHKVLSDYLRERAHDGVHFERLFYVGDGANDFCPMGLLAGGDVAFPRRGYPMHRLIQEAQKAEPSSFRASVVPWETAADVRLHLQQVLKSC
PABP1 MLLE inh: blocks PAM2 peptide binding to the PABP1 MLLE domain; P11940; GST-MLLE / FITC-PAM2 fluorescence polarization; inhibition, % at 20 µM; 360,000 compounds, 0.36% hits; AID 588489; in the data active = inhibition above about 35%, passing the limit was not always enough
APOBEC3A inh: blocks human APOBEC3A ssDNA deamination. recombinant A3A, FAM/TAMRA ssDNA deamination fluorescence. inhibition, % at 20 µM. P31941. 330,000 compounds, 0.41% hits. AID 493011;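 active = at least 40% inhibition at 20 µM here, with at most 30% in a related deaminase screen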
A3G deaminase: blocks human APOBEC3G single-stranded DNA deamination | Q9HC16 | recombinant A3G, ssDNA deamination FAM/TAMRA fluorescence | inhibition, % at 20 µM | 330,000 compounds, 0.28% hits;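 active = inhibition of at least 40% at 20 µM, with no more than 30% in the related APOBEC3A deaminase screen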
Target sequence (Q9HC16 whole entry, looked up): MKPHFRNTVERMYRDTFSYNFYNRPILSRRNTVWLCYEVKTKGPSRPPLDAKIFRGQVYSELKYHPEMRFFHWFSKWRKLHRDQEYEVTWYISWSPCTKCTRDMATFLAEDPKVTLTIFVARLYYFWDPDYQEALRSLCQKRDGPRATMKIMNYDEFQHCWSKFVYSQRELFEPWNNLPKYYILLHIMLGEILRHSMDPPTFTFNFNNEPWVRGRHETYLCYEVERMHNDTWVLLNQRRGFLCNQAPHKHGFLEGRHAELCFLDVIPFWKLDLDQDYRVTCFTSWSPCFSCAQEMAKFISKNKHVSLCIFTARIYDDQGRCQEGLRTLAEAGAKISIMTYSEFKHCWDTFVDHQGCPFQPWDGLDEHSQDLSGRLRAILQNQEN
PABP polyA inh: blocks human PABP binding to poly(A) RNA | calls only at 35 µM | 290,000 compounds, 1% hits | P11940 | AID 2014 | fluorescence polarization;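 note: calls also rest on retests at 20 µM and on dose response follow-up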
eIF4H inh: inhibitors of RNA binding by human eIF4H. eIF4H fluorescence polarization binding assay. AID 2012. 290,000 compounds, 0.94% hits. inhibition, % at 35 µM. Q15056;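 note: calls also rest on retests at 20 µM and on dose response follow-up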
Each line names hits and unclear results; the compound was inactive in the other large screens; ! = not active in a repeat. Compounds with a hit are over-represented: about 2.6% of the library has one in this group of screens. Unless noted, the rule behind the calls is not given here.

CC1CCCN(C(=O)/C(=C/c2ccco2)NC(=O)c2ccccc2)C1 (stereo unspecified)	none
O=C1c2cccnc2C(Nc2ccc(F)c(Cl)c2)N1Cc1cccs1 (stereo unspecified)	none
CCc1nc2sc3ccccc3c(=O)c2c(=O)n1Cc1ccco1	PABP polyA inh active, eIF4H inh 69
CN(C)CCCNCCCNC(=O)c1ccco1	PABP polyA inh active, eIF4H inh 33
COc1ccc(CN2C(=O)/C(=C/c3ccc(-c4ccc(Cl)c(C(=O)O)c4)o3)SC2=S)cc1	eIF4H inh inconclusive (no result: PABP1 MLLE inh, APOBEC3A inh, A3G deaminase)
CCOC(=O)C1CC(c2ccc(Cl)cc2)=NNC1=O (stereo unspecified)	PHOSPHO1 inh 61
N#C/C(=C\c1ccccc1[N+](=O)[O-])C(=O)NC1CCCCC1	PABP1 MLLE inh 54.7
CCOC(=O)c1c(C)[nH]c(C(=O)N/N=C\c2ccccc2O)c1C	PABP polyA inh active (no result: APOBEC3A inh, A3G deaminase)
O=C(C[n+]1cc(Br)cc2ccccc21)c1ccc(Br)cc1	PABP polyA inh active
CC(=O)c1c(C)cc(C)c(CSc2nc(C)cc(=O)[nH]2)c1C	PABP1 MLLE inh 44
CCCS(=O)(=O)NC(=O)C1(C)CCN(C(=O)Cc2cccc(OC)c2)C1 (stereo unspecified)	none (no result: PHOSPHO1 inh, APOBEC3A inh, A3G deaminase, PABP polyA inh, eIF4H inh)
COc1cc(/C=N/NC(=O)c2ccccn2)cc2c1OCO2	PABP polyA inh active, eIF4H inh inconclusive
CC(SC1=NCCN1S(=O)(=O)c1ccccc1)c1ccccc1 (stereo unspecified)	PHOSPHO1 inh 61
Cc1cccc(C(=O)NNC(=O)c2ccc(F)cc2)c1	none
COCCCN=C(c1ccco1)n1c(=S)nc(-c2ccco2)n(CCCOC)c1=S	PHOSPHO1 inh 98
O=[N+]([O-])c1cccc(C(=S)N2CCCC2)c1	none
Cc1ccccc1CC(=O)N1CCOCC1	none (no result: PHOSPHO1 inh)
O=C1c2sccc2-c2cccc3cccc1c23	PABP1 MLLE inh 67 (no result: PHOSPHO1 inh, APOBEC3A inh, A3G deaminase, PABP polyA inh, eIF4H inh)
Cc1oc(C(=O)O)cc1COc1cccc2cccnc12	eIF4H inh 92
CCN1C(=O)/C(=C2\Sc3ccccc3N2CC)OC1=S	PABP1 MLLE inh 46.4
CNC(=S)NCCc1ccc(OC)cc1	PABP polyA inh active
CCN(CC)S(=O)(=O)c1cccc(-c2n[nH]c(=S)n2/N=C/c2ccc(OC(F)F)cc2)c1	none
O=C1NN(c2ccccc2)C(=O)/C1=C/c1ccc(-c2ccc(C(=O)O)cc2)o1	PABP polyA inh active, eIF4H inh 67.9
COc1ccc(C(=O)NNC(=O)Cc2ccc(-c3ccccc3)cc2)cc1OC	none
O=C1C=C(c2ccc(C(=O)O)cc2)C[C@@H](c2ccc(F)cc2)C1	none (no result: PHOSPHO1 inh, PABP polyA inh, eIF4H inh)
Cc1ccc(C)n1-c1cccc(C(=O)O)c1	PHOSPHO1 inh 79, PABP polyA inh active, eIF4H inh 91 (no result: PABP1 MLLE inh)
COc1ccc(C(C(=O)NCCC(C)C)N(CCO)C(=O)c2snc(C(N)=O)c2N)cc1OC (stereo unspecified)	none
O=C1CSC(=S)N1/N=C/c1ccc(O)c(O)c1O	PHOSPHO1 inh 74, PABP polyA inh active, eIF4H inh 80
C=CCN1C(=O)/C(=C\c2ccc(Cl)cc2)N=C1SCC(=O)NC1CCCCC1	PABP1 MLLE inh 40.3
O=C(N/N=C\C=C\c1ccc([N+](=O)[O-])o1)c1cccs1	PABP polyA inh active, eIF4H inh 100
C/C(=N/Nc1nc(-c2ccc(Cl)cc2)cs1)c1cccs1	PHOSPHO1 inh 92
Cn1c(/C=C/c2ccccc2)nc2ccccc2c1=O	none
CCOc1ccc(N2C(=O)c3cccnc3C2Nc2ccc(Cl)cc2)cc1 (stereo unspecified)	none
COc1ccc(CNC(=O)CN2C(=O)NC(c3ccccc3)(c3ccccc3)C2=O)cc1OC	none (no result: PHOSPHO1 inh, APOBEC3A inh, A3G deaminase, PABP polyA inh, eIF4H inh)
C=CCOC(=O)c1cc(-c2ccc(/C=C3\C(=O)NC(=O)C(C#N)=C3C)o2)ccc1Cl	PABP polyA inh active, eIF4H inh 71 (no result: APOBEC3A inh, A3G deaminase)
CCOC(=O)c1sc(N)c(C#N)c1COC(=O)CNC(=O)c1ccccc1	PABP polyA inh active
Cc1cccc2c1N(C(=O)c1ccco1)C(C)(C)c1ssc(=S)c1-2	none
Cc1ccccc1-n1c(SCC(=O)N(C)C2CCS(=O)(=O)C2)nnc1-c1ccncc1 (stereo unspecified)	none
Cc1ccc(C(=O)NNC(=S)Nc2cccc3ccccc23)s1	PHOSPHO1 inh 86
CCCCCCSc1ccc(-c2nc3cnccn3c2NCCCC)cc1	none (no result: PHOSPHO1 inh, PABP polyA inh, eIF4H inh)
CCC1c2ccc(C)n2CCN1C(=O)Nc1ccc(F)cc1 (stereo unspecified)	PABP polyA inh active, eIF4H inh 112.6
CN1CCc2c(sc3c2C(=O)NC(c2ccco2)N3)C1 (stereo unspecified)	none
CCC(Sc1nnc(-c2ccc(C)c(Cl)c2)n1CC)C(=O)Nc1nccs1 (stereo unspecified)	PHOSPHO1 inh 62.4
CC(=O)C1=C(c2ccccc2)NC(=O)NC1c1ccc(O)c(Cl)c1 (stereo unspecified)	none
Cc1cc(C)c2c(N)c(C(=O)NC3CCCC3)sc2n1	PABP polyA inh active, eIF4H inh active
Cc1[nH]n(-c2ccccc2)c(=O)c1/C=N/Nc1nncc(-c2ccccc2)n1	PHOSPHO1 inh 67
Cc1cc(C)c2c(N)c(C(=O)NCC3CCCCC3)sc2n1	PABP1 MLLE inh 40
CCC1(CC)C(C#N)C(=O)NC(=O)C1C#N (stereo unspecified)	none (no result: PHOSPHO1 inh, APOBEC3A inh, A3G deaminase, PABP polyA inh, eIF4H inh)
CN(C(=O)CN1C(=O)/C(=C/c2ccccc2Cl)SC1=S)C1CCS(=O)(=O)C1 (stereo unspecified)	PABP1 MLLE inh 41
CCOc1ccc(-c2noc(CCC(=O)NCCc3ccccc3)n2)cc1OC	none
C=CCOc1ccc(CN(C)CC(O)COc2cccc3ccccc23)cc1 (stereo unspecified)	none
O=C(O)C1CCN(S(=O)(=O)c2ccc(N3CCC(O)CC3)c([N+](=O)[O-])c2)CC1	none
Cc1cc(CC(=O)O)c2oc(-c3ccoc3)cc(=O)c2c1	none (no result: PHOSPHO1 inh, PABP1 MLLE inh, PABP polyA inh, eIF4H inh)
COc1ccc(C(C(=O)NC2CCCC2)N(C(=O)c2snc(C(N)=O)c2N)c2cccc(O)c2)cc1 (stereo unspecified)	eIF4H inh 68
COc1ccccc1OCC(=O)NNC(=S)NC(=O)c1ccco1	PHOSPHO1 inh 95
COc1cc(CN2CCc3ccccc3C2)ccc1O	none
FC(F)(F)c1cc(-c2ccccc2)nc(N2CCOCC2)n1	PHOSPHO1 inh 74
CC(C)[C@H](NC(=O)c1ccccc1Cl)C(=O)OCC(=O)N1CCCCC1	none (no result: PHOSPHO1 inh, PABP polyA inh, eIF4H inh)
CCNC(=O)NC(=O)COC(=O)c1cccc(S(=O)(=O)N2CC3(C)CC2CC(C)(C)C3)c1 (stereo unspecified)	none (no result: PHOSPHO1 inh, PABP polyA inh, eIF4H inh)
Cc1c(O)nc(SCC(=O)Nc2ccc3c4c(cccc24)CC3)n(-c2ccc(F)cc2)c1=O	PABP1 MLLE inh 40
Cc1cc(C=O)c(C)n1-c1cccc(C(=O)O)c1	eIF4H inh 80
N#CCCn1c(SCC(=O)N2CCN(S(=O)(=O)c3ccccc3)CC2)nc2ccccc21	PHOSPHO1 inh 85.7
Oc1ccc(-c2nc3ncccn3c2Nc2ccc3c(c2)OCO3)cc1	none
